Growth data for 16 compounds are collected here from PubChem BioAssay (NCI).

Test systems include HCT-15 colon; HT29 colon; SNB-19 CNS; U251 CNS; PC-3 prostate; SK-MEL-5 melanoma; UACC-62 melanoma; LOX IMVI melanoma; SK-MEL-28 melanoma; SNB-75 CNS.
What all share (experiment): NCI-60 one-dose screen, 48 h (100 = growth as untreated, 0 = no growth, -100 = all killed)
Holding throughout (conditions): 10 µM unless noted

Compounds without any hit were thinned out: in the full panel of roughly 83,000, 20% have a hit.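 Testing used 96-well plates and a 48-hour single-concentration exposure. Example: -40 means 40% of the starting cells died.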 Unmarked numbers belong to inactive results. Activity calls are given as the source filed them. The calls were made as follows: active = growth percent below 10; inactive = the rest.

As to `O=[N+]([O-])c1cccc(-c2nc3sccn3c2-c2ccnc(NCCNS(=O)(=O)c3ccc(C(F)(F)F)cc3)n2)c1`, the growth in the test on HCT-15 colon was 26.7%; in the test on HT29 colon, 40%; in the test on SNB-19 CNS, 61.4%; in the test with U251 CNS, 51.4%; in the test with PC-3 prostate, 17%; in the test with SK-MEL-5 melanoma, -14% (active). Moreover, the growth in the test with UACC-62 melanoma is 13.2%; in the test on LOX IMVI melanoma it was 30.4%; with SK-MEL-28 melanoma, 58.8%.

With `O=C1/C(=C/c2ccc(Cl)c(Cl)c2)CN(C(=O)CCN2CCC(=NO)CC2)C/C1=C\c1ccc(Cl)c(Cl)c1`, the growth was -88.3% (active) with HCT-15 colon; -85.9% (active) with HT29 colon; -96% (active) with SNB-19 CNS; -93.4% (active) in the test on U251 CNS; -71.2% (active) in the test with PC-3 prostate; -93.7% (active) in the test with SK-MEL-5 melanoma. Besides, the growth was -92.3% (active) with UACC-62 melanoma and -92% (active) with SK-MEL-28 melanoma.

For the compound `Cc1cc(N/N=C/c2nc(-c3ccc(Cl)cc3)oc2C)c2cc(Br)ccc2n1`, the growth in the test on HCT-15 colon was -20.3% (active); in the test with HT29 colon, -45.8% (active); in the test on SNB-19 CNS, 41.6%; in the test on U251 CNS it was -33.3% (active); with SK-MEL-5 melanoma, 91.9%; in the test on UACC-62 melanoma, 58.2%. In addition, the growth is -43.4% (active) in the test on LOX IMVI melanoma and 17.5% in the test on SK-MEL-28 melanoma.

As for `CCCCCC(=O)Oc1ccc(/C(=C(\C)c2ccccc2)c2ccc(OCCN(CC)CC)cc2)cc1`, the growth was 38.6% in the test with HCT-15 colon; 4.26% (active) in the test on HT29 colon; 85.3% in the test with SNB-19 CNS; 52.1% in the test on U251 CNS; 55.7% in the test with PC-3 prostate; 54.4% in the test on SK-MEL-5 melanoma. Also, the values for the growth in the test with UACC-62 melanoma, with LOX IMVI melanoma and in the test with SK-MEL-28 melanoma were 57.4%, 68.8% and 53%, respectively.

As for `O=C1/C(=C/c2ccccc2)CN(CCC(=O)N2C/C(=C\c3ccccc3)C(=O)/C(=C/c3ccccc3)C2)C/C1=C\c1ccccc1`, the growth is 18.8% in the test on HCT-15 colon; -13.5% (active) in the test on HT29 colon; 52.9% with SNB-19 CNS; 8.91% (active) in the test with U251 CNS; 51.3% in the test with PC-3 prostate; 60.5% in the test with SK-MEL-5 melanoma. Also, the growth in the test with UACC-62 melanoma is 70.2%; in the test with LOX IMVI melanoma, -51.4% (active); in the test on SK-MEL-28 melanoma, 91.9%.

Regarding `COc1cc2c(=O)n(CC3CCCCC3)c3c4cc[nH]c4ncc3c2cc1OC`, the growth in the test with HCT-15 colon is 32.1%; in the test with HT29 colon, 32%; with SNB-19 CNS it was 57.5%; with U251 CNS, 30.3%; in the test with SK-MEL-5 melanoma, 39.3%; in the test on UACC-62 melanoma, 74.4%. Moreover, the results for the growth with LOX IMVI melanoma and in the test with SK-MEL-28 melanoma were 12.3% and 77.8%, respectively.

As to `CC(=O)Oc1ccc(Nc2c3ccccc3nc3ccccc23)cc1`, the growth in the test with HCT-15 colon was 1.67% (active); with SNB-75 CNS it was 2.16% (active); in the test with SNB-19 CNS, 16.1%; with U251 CNS, 8.7% (active); in the test on PC-3 prostate, 7.48% (active); in the test with SK-MEL-5 melanoma, -73.2% (active). In addition, the growth is -45.3% (active) in the test with UACC-62 melanoma, -34.8% (active) in the test on LOX IMVI melanoma and 25.8% with SK-MEL-28 melanoma.

On to `O=C(Nc1ccc(Oc2ccc(F)cc2)c(Cl)c1)c1cccnc1`, for which the growth is 84.3% in the test on HCT-15 colon; 88.5% in the test with HT29 colon; 93.2% in the test on SNB-19 CNS; 89% in the test with U251 CNS; 90.7% with PC-3 prostate; 79.5% with SK-MEL-5 melanoma. Besides, the values for the growth in the test on UACC-62 melanoma, in the test with LOX IMVI melanoma and in the test on SK-MEL-28 melanoma were 81.3%, 91.2% and 103%, respectively.

Turning to `COc1cc(/C=C2\CN(C(=O)CCN3CCC(=NO)CC3)C/C(=C\c3cc(OC)c(OC)c(OC)c3)C2=O)cc(OC)c1OC`, the growth is -54.7% (active) in the test on HCT-15 colon; -70% (active) in the test on HT29 colon; -90.1% (active) in the test with SNB-19 CNS; -68.6% (active) in the test with U251 CNS; -54.3% (active) with PC-3 prostate; -61.2% (active) in the test with SK-MEL-5 melanoma. Also, the growth in the test on UACC-62 melanoma was -70.7% (active); in the test with LOX IMVI melanoma it was -85.2% (active); in the test on SK-MEL-28 melanoma, -76.7% (active).

For `COc1ccccc1/C=C(/C(=O)c1ccccc1)c1ccccc1`, the growth in the test with HCT-15 colon was 93.4%; in the test with HT29 colon it was 110%; in the test on SNB-19 CNS, 90.8%; in the test on U251 CNS, 96.4%; with PC-3 prostate, 92.2%; with SK-MEL-5 melanoma it was 99.1%. In addition, the growth in the test on UACC-62 melanoma was 82.4%; in the test on LOX IMVI melanoma, 87.8%; in the test on SK-MEL-28 melanoma, 108%.

Turning to `Cc1ccc2cnc(N)c(C#Cc3cncc(C(=O)Nc4ccc(CN5CCN(C)CC5)c(C(F)(F)F)c4)c3)c2c1`, the growth with HCT-15 colon is -91.9% (active); with HT29 colon, -69.9% (active); in the test on SNB-19 CNS it was -99.1% (active); with U251 CNS, -89.5% (active); in the test with SK-MEL-5 melanoma, -95.6% (active); in the test on UACC-62 melanoma, -85.5% (active). For the same compound, the growth is -92.4% (active) in the test on LOX IMVI melanoma and -90.8% (active) in the test on SK-MEL-28 melanoma.

Consider `O=[N+]([O-])c1cccc(-c2nc3sccn3c2-c2ccnc(NCCCNS(=O)(=O)c3ccc(Br)cc3)n2)c1`, for which the growth is 34.1% with HCT-15 colon; 57.1% with HT29 colon; 87.4% in the test with SNB-19 CNS; 83.8% with U251 CNS; 24.5% in the test with PC-3 prostate; -15.6% (active) in the test on SK-MEL-5 melanoma. The figures for the growth in the test with UACC-62 melanoma, in the test on LOX IMVI melanoma and in the test on SK-MEL-28 melanoma were 2.78% (active), 38.4% and 76.9%, respectively.

For the compound `COc1ccc(/C=C2\CN(C(=O)CCN3CCC(=NO)CC3)C/C(=C\c3ccc(OC)cc3)C2=O)cc1`, the growth in the test on HCT-15 colon was -12.8% (active); in the test on HT29 colon, -48.2% (active); in the test with SNB-19 CNS, 8.36% (active); with U251 CNS, -46.2% (active); with PC-3 prostate it was 12.1%; in the test with SK-MEL-5 melanoma, -55.7% (active). Further, the growth was -70.2% (active) in the test on UACC-62 melanoma, -91.8% (active) in the test on LOX IMVI melanoma and -30.5% (active) with SK-MEL-28 melanoma.

Consider `CCOC(=O)c1cnc2ccc(Br)cc2c1Nc1cccc(S(=O)(=O)NC)c1`, for which the growth with HCT-15 colon was 80.5%; with HT29 colon, 101%; in the test with SNB-19 CNS, 100%; in the test on U251 CNS, 109%; in the test on PC-3 prostate it was 102%; in the test on SK-MEL-5 melanoma, 96.6%. Further, the growth is 96.9% with UACC-62 melanoma and 122% with SK-MEL-28 melanoma.

`COc1ccc(-c2cn3c(ccc4ccccc43)n2)cc1`: the growth with HCT-15 colon was 92.4%; in the test on HT29 colon, 108%; with SNB-19 CNS, 99.3%; with U251 CNS it was 105%; in the test on PC-3 prostate, 89.2%; with SK-MEL-5 melanoma it was 78%. Moreover, the figures for the growth with UACC-62 melanoma, with LOX IMVI melanoma and in the test with SK-MEL-28 melanoma were 85.3%, 95.1% and 117%, respectively.

As to `COc1ccc(-n2cc(-c3ccccc3)c3c(SCC(=O)N/N=C/c4ccc([N+](=O)[O-])cc4)ncnc32)cc1`, the growth with HCT-15 colon was 108%; in the test on HT29 colon, 114%; in the test on SNB-19 CNS, 99.7%; with U251 CNS it was 104%; in the test with PC-3 prostate, 96.4%; with SK-MEL-5 melanoma, 100%. The values for the growth in the test with UACC-62 melanoma, in the test on LOX IMVI melanoma and in the test with SK-MEL-28 melanoma were 97.5%, 94.2% and 110%, respectively.
